Results as given in ChEMBL document CHEMBL4513216, “Probing the Open Global Health Chemical Diversity Library for Multistage-Active Starting Points for Next-Generation Antimalarials” (ACS Infect Dis, 2020).
The campaign covered roughly 69,000 compounds. About 8,600 (12%) showed an effect of 50% or more. The sample as a whole holds a higher share of strong results than the screen did.

Test system: Plasmodium berghei
Test: Screen against P. berghei liver stage (PbLuc), transformed with Luciferase, at 10uM
Format: functional, HepG2
Conditions: tested at 10 uM

SMILES | INHIBITION
CN(C)CC(=O)N1CCCC1c1cncc(Oc2ccc(F)cc2)n1 (centres undefined) | 53%
O=C(Cc1c[nH]c(=O)[nH]c1=O)N1CCCCC1CCc1ccccc1 (centres undefined) | -28%
CC(C)c1noc(C2CCN(S(=O)(=O)c3cccs3)CC2)n1 | 17.5%
CN(C)CCN(Cc1ccccc1)C(=O)C1=NNC(=O)CC1 | 18%
COc1ccc(CNCc2c(C(C)C)nn(C)c2OC)cn1 | 27.8%
CC(C)N(Cc1ccc(C#N)cc1)C(=O)NCCNc1ncccn1 | 55.1%
CN(C)CCNC(=O)c1ccccc1NC(=O)c1cc(Cl)ccc1Cl | 44.4%
COc1ccc(OC)c(C(C(=O)O)N2CCSCC2)c1 (centres undefined) | 17%
CN1CCc2c(C#N)c(NCCCN3CCOCC3)n3cnnc3c2C1 | 3.95%
CCOc1ccc(Oc2cc(CN)ccn2)cc1 | -5.69%
Nc1nccnc1C1CN(C(=O)c2ccc3c(c2)OCO3)CCO1 (centres undefined) | 11.1%
CNCC(=O)N1CCCC(c2nccnc2Oc2cccc(F)c2)C1 (centres undefined) | 49.5%
NCc1n[nH]c(-c2ccc(F)cc2)n1 | -19.7%
COCCOCCSc1nnc(Cc2ccccc2F)o1 | 6.88%
COc1cccc(OC)c1-c1c[nH]c(C)n1 | 1.56%
COc1cccc(NC(=O)NCc2cnn(C)c2)c1 | 13%
Cc1nc(C)c(CNCC2(COc3cccnc3)C[C@@H](O)[C@@H](O)C2)s1 (some centres undefined) | 33.6%
CS(=O)(=O)N1CCC(C(=O)NCCCn2cc(Cl)cn2)CC1 | 40.3%
CCC(=O)N1CCc2onc(CNS(C)(=O)=O)c2C1 | 69.3%
Cc1nc(CN2CCCN(Cc3nccn3C(C)C)CC2)no1 | 29.7%
CCN(CC)C(=O)Cn1cc(C(=O)NCCc2scnc2C)nn1 | 10.6%
CC1CCN(Cc2ccccc2CNC(=O)C2CNC(=O)N2)CC1 (centres undefined) | 13.8%
CCC[C@H]1CN(CCS(C)(=O)=O)C[C@@H]1NC(=O)c1cc[nH]n1 | 13%
COCCC1(C(=O)O)CCCN(Cc2ccccc2OCCO)C1 (centres undefined) | 3.48%
CCn1cnnc1CNC(=O)NCC(C(C)C)N1CCC(C)CC1 (centres undefined) | 37.1%
NC(=O)c1c[nH]nc1NCc1ccc2c(c1)OCO2 | 4.35%

SMILES | INHIBITION
CCn1c(C)nnc1SCCNC(=O)c1cnc(C(C)(C)C)nc1O | 23.6%
CC1CN(Cc2cccc(CNC3CCCC3)c2)CCO1 (centres undefined) | 37.4%
CCN(CC)c1ncnc2c1CCN(C(=O)Cc1ccccn1)CC2 | -49.6%
CN(C)c1cc(C2CCCN2Cc2ccccc2OCC(=O)O)ccn1 (centres undefined) | 24.4%
Cc1nc(CN2CCC3(CC2)CCN(C(=O)c2cscn2)C3)cs1 | 75.4%
CSc1ccccc1C(=O)N1CCOC(CCN(C)C)C1 (centres undefined) | 12.1%
CC(NC(=O)CCn1cncn1)c1nnc2n1CCCCC2 (centres undefined) | 39.2%
Cc1ccccc1CC(C)(C)NC(=O)c1cccc(OCC(N)=O)c1 | 36.3%
CC(=O)N1CCC(C(=O)N2CCCC(Cc3ccccn3)C2)CC1 (centres undefined) | -6.92%
Cc1csc2c(C3CCN(C(=O)Cn4cncn4)CC3)nc(C)n12 | 32.3%
Cc1nc(C)c(C(=O)N2C[C@@H](C(=O)O)[C@H](C3CC3)C2)s1 | 76.9%
O=C([C@H]1CCCN1)N1CC2(CCNCC2)c2cc(Cl)ccc21 | 58.3%
CCc1nc(CN2CCCN(c3ncnc4ccccc34)CC2)no1 | 86.8%
O=C(Cc1ccc(F)cc1)N1CCn2cc(Cn3cccn3)nc2C1 | 51.2%
O=C(c1ccc2cc[nH]c2c1)N1CCC(Nc2cccnn2)CC1 | 11.4%
CCc1nc(CN2CCCC2C(=O)NC)cs1 (centres undefined) | 49%
Cc1ccc(CN2CC3(CCNCC3)CCC2=O)c(F)c1F | 71.1%
COc1cc(N2C[C@H]3CCC[C@@H](CN(C)C4CC4)[C@H]3C2)ncn1 | 20.6%
O=C1CCC2(CCN(c3cccc(C(F)(F)F)n3)CC2)CN1CCO | 47.9%
COc1cccc(NC(=O)CC2Cn3ncnc3NC2=O)c1 (centres undefined) | 25.9%
O=C(C1CC1)N1CCN(Cc2ccncc2)c2ncccc2C1 | 5.56%
COCCN1CCc2nc(SCc3ccc(F)cc3)[nH]c(=O)c2C1 | 56.3%
Cc1cc(C(=O)N2CCOC(c3nc(C)n[nH]3)C2)[nH]n1 (centres undefined) | 28.5%
CCN(CC)c1nc(O)cc(C(C)n2ncc3ccccc3c2=O)n1 (centres undefined) | 0.45%
COCCN1C[C@H]2[C@@H](C1)N(C(=O)CCc1ccccc1)CC[C@H]2OC | -14.1%
CNC(=O)C1CN(Cc2cc(C)on2)CCN(C2CCOCC2)C1 (centres undefined) | -3.94%

SMILES | INHIBITION
O=C(NCCCO)c1nnsc1-c1ccc(Cl)cc1 | 31.7%
CCOc1ccc(C(C)Nc2ncnc3c2CCNC3)cc1OCC (centres undefined) | 47.9%
O=C(NCCc1ccccn1)[C@@]12CCO[C@@H]1CCN(c1ncccn1)C2 | 34.6%
COc1ccccc1CNCCc1cccc(C(N)=O)c1 | 2.22%
O=S1(=O)NC(C2CCCN(S(=O)(=O)N3CCCC3)C2)=Nc2ccccc21 (centres undefined) | 4.535%
Cc1noc(C2(C)CCCN(C(=O)c3cccnc3)C2)n1 (centres undefined) | 25.6%
Cc1n[nH]c(C)c1CCCNCc1cn(CCC(N)=O)c2ccccc12 | 66.7%
CCc1ccc(C(COC)NC(=O)c2ccc(NC(C)=O)cc2)o1 (centres undefined) | 18.4%
N#Cc1cccc(CN2C[C@@H](NC(=O)C3CC3)[C@H]3OCCC[C@H]32)c1 | 42%
CCC1CN(C(=O)c2csc3nc(-c4ccc(Cl)cc4)cn23)CCN1 (centres undefined) | 56.1%
CC(C)CCn1nc(CNc2ccc(Br)cc2)nc1O | 44.9%
O=C(Cc1cnc(-n2cccc2)s1)NCCCO | -1.99%
CSCC[C@H](NC(C)=O)c1nc(CCc2ccccc2)n[nH]1 | -47.9%
Cc1cc(CN(C)C(=O)C(c2ccccc2F)N(C)C)ccn1 (centres undefined) | 30%
COc1ccc(C[C@H]2CN(c3nnc(C)s3)CC[C@H]2OC)cc1 | 61.9%
COC(C(=O)NC1CC1)c1ccccc1 (centres undefined) | -35.9%
O=C(NCc1cccc(F)c1)N1CCc2ncnc(NC3CC3)c2CC1 | 16.8%
Cc1nc(CN2CCCC(NCc3ccc4ccccc4c3)C2)no1 (centres undefined) | 41.5%
c1ccc(C2=NOC3(CCN(Cc4c[nH]c5ccccc45)CC3)C2)cc1 | 63.1%
CN(Cc1ccc(N(C)C)cc1)C(=O)CS(=O)(=O)c1ccc(Cl)cc1 | 64.3%
CC(Cn1ccnc1)NC(=O)N1CCN(Cc2ccsc2)CC1 (centres undefined) | 31.9%
O=C(c1ccoc1)N1CC[C@@H]2O[C@@H](COCCN3CCCC3)CC[C@@H]21 | 31.1%
Cc1noc(C)c1CN(C)C(=O)CCn1c(=O)n(C)c2ccccc21 | -6.61%
COc1ccccc1CC(=O)N1CCCC(n2nc(C)cc2C)C1 (centres undefined) | 27.1%
CCc1nnc(Nc2cccc(C3CCN(C)CC3)n2)s1 | 12.3%
CN(C)CCN1C(=O)CCC12CCCN(C(=O)c1ccncc1F)C2 (centres undefined) | -24.1%

SMILES | INHIBITION
Cc1cc(NC(=O)C(c2cccc(F)c2)N2CCOCC2)sn1 (centres undefined) | -22.8%
OC[C@H]1CN(Cc2c(Cl)cncc2Cl)C[C@H]1CN1CCOCC1 | -37.9%
COCCN1CCN(Cc2ccncc2)[C@H]2CS(=O)(=O)C[C@H]21 | 63.5%
O=C(NCc1nnc2n1CCC2)c1ccc(C2CCCO2)s1 (centres undefined) | -1.7%
CCOc1ccc(C2c3c(N)nc(SC)nc3N=C3COC(=O)C32)cc1 (centres undefined) | -44.5%
O=C(NCC(O)(c1ccco1)C1CC1)c1ccccc1F (centres undefined) | 9.79%
C=C(C)COc1ccc(C(CC(=O)OC)c2oc(C)cc(=O)c2O)cc1 (centres undefined) | -24.7%
Cc1noc(CN2CC=C(c3cnn(C4CCS(=O)(=O)C4)c3)CC2)n1 (centres undefined) | 1.98%
CCN(CC)S(=O)(=O)NCCc1cc(C)ccc1OC | -12.9%
CC(=O)NCCc1ccc(S(=O)(=O)Nc2ccc(C)cc2F)s1 | -44.2%
Cc1nnc(C(C)Nc2cccc(COCC(F)(F)C(F)F)c2)o1 (centres undefined) | 57.4%
CC(=O)N1CCC2(CC1)COCCN2CCN(C)C | -8.94%
COc1ccc(C)cc1NC(=O)Cn1nc(C)c(C#N)c1N | 16.8%
Cc1cc(CN(C)C2CCCN(Cc3noc(C4CC4)n3)C2)no1 (centres undefined) | 53.8%
O=C(Nc1cccnc1-n1cc(Cl)cn1)C1CC1 | 41.5%
Cc1nnc([C@H]2C[C@@H]3CCN(Cc4cc(C)on4)C[C@H]3O2)[nH]1 | 35.8%
c1ncn(CC2CN(CC3CCCCC3)CCO2)n1 (centres undefined) | 25.4%
Cc1ccccc1C(=O)N1CCOC(c2ncc(CN(C)C)[nH]2)C1 (centres undefined) | -10.4%
CN1C(=O)CC(c2cnn(C)c2)C12CCN(C(=O)c1ccc[nH]1)CC2 (centres undefined) | 37.8%
CCc1ccc2nc(NCC(O)CO)cc(C)c2c1 (centres undefined) | 50.7%
Cc1ccnc(CC(C)N(C)c2cc(CCN)nc(C)n2)c1 (centres undefined) | 45.2%
CN(CC(F)(F)F)C(=O)CNC(=O)N1CCCC(C(F)(F)F)C1 (centres undefined) | 18.6%
C1CC(CN2CCO[C@H]3[C@H](OCC4CC4)CC[C@@H]32)CCO1 | 40.9%
CN(C)CC1(O)CCCN(C(=O)CCn2cc(Cl)cn2)C1 (centres undefined) | -47%
CC(C)(C)OC(=O)N1CCCc2ccc(NCc3ncc[nH]3)cc21 | 51.8%
O=C(Cn1cncn1)NCC1(O)CCCc2ccccc21 (centres undefined) | 10.9%
